Compound activity from PubChem.
PfHsp90 set2: reduces growth (ATP signal) of yeast expressing P. falciparum Hsp90; inhibition, % at 9.4 µM; 310,000 compounds, 0.32% hits; S. cerevisiae expressing PfHsp90, BacTiter-Glo ATP, 48 h; yeast lacking PDR1 and PDR3 efflux regulators;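 active means every replicate shows inhibition above about 80%, whatever the replicate mean, limit read from the data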;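 further: 0% = DMSO neutral controls and 100% = 20 µM radicicol positive controls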
tim23-1 inh: inhibits growth of tim23-1 mutant yeast; S. cerevisiae tim23-1 growth, BacTiter-Glo luminescence, 24 h; inhibition, % at 20 µM; 330,000 compounds, 1.3% hits;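 active means growth inhibition of the mutant yeast at or above 50%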;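 further: temperature-sensitive mutant grown at 25 °C; plate controls were DMSO-treated mutant yeast for no effect and medium wells lacking yeast for full effect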
SKKanGAS inh: inhibitors of SKKanGAS S. pyogenes growth in kanamycin (SK-promoter or general growth effect); BacTiter-Glo, 6 h; inhibition, % at 7.5 µM; 300,000 compounds, 1.3% hits; AID 1662;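 active means mean replicate score, as percent of positive control median, at least 50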;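 further: strain carries kanamycin resistance gene driven by streptokinase promoter and grows in 40 µg/ml kanamycin; loss of luminescence reflects streptokinase promoter inhibition or plain growth inhibition; 0% = median of DMSO wells and 100% = positive control at its reference dose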
NALP3 yeast inh: NALP3 inhibition in yeast; inhibition, % at 10 µM; Yeast reconstituted NLRP3/ASC/caspase-1, beta-gal luminescence, 24 h; 330,000 compounds, 0.39% hits;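 active means inhibition of 50% or more; inactive means inhibition below 50%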;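 further: plate controls were induced DMSO wells for no effect and uninduced yeast grown without galactose for full effect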
tim10-1 inh: tim10-1 yeast growth inhibition | S. cerevisiae tim10-1 ts strain growth, BacTiter-Glo, 24 h | inhibition, % at 20 µM | 330,000 compounds, 2.2% hits;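 active means inhibition of at least 40%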;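 further: mutant grown at 25 °C; 0% = DMSO wells with yeast and 100% = wells holding no yeast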
TIM10 inh: growth inhibitors of TIM10 yeast strain; 330,000 compounds, 1.4% hits; S. cerevisiae TIM10 strain growth, BacTiter-Glo luminescence, 24 h; inhibition, % at 10 µM;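 active means inhibition of 40% or more at the single tested concentration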;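 further: wild-type TIM10 isogenic control strain grown at permissive 25 °C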
tim10-1 confirm: confirmation of tim10-1 mutant yeast growth inhibitors | shares compounds with tim10-1 inh | S. cerevisiae tim10-1 ts strain growth, BacTiter-Glo, 24 h | inhibition, % at 20 µM | 7,400 compounds, 56% hits;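 active means inhibition of yeast growth at or above a set limit in either of two repeat tests at 20 µM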;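 further: tim10-1 mutant grown at permissive 25 °C to find synthetic lethal compounds; 0% = DMSO yeast wells and 100% = medium wells without yeast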
An asterisk follows results filed as active; . = no result given. Hits are enriched below; roughly 4.6% of the tested compounds scored in any of these assays.

SMILES	PfHsp90 set2	tim23-1 inh	SKKanGAS inh	NALP3 yeast inh	tim10-1 inh	TIM10 inh	tim10-1 confirm
[S-]c1nnc(-c2ccc(Br)cc2)n1-c1ccccc1.[Zn+2]	1.4	14.1	-3.0	16.0	3.3	3.3	.
O=C(Nc1nc2ccccc2s1)c1cnccn1	36.3	29.4	14.9	28.6	28.7	24.5	.
N#CCC(CNc1ncc(C(F)(F)F)cc1Cl)OC(=O)c1cccc(C(F)(F)F)c1 (configuration not stated)	18.4	23.1	-6.4	-0.7	41.6*	33.1	26.3
CN(C)c1nc(OCCOC(=O)Nc2ccc(Cl)cc2Cl)nc(N(C)C)n1	29.7	30.4	-7.4	6.9	41.6*	18.1	15.4
S=C(Nc1ccc2[nH]ccc2c1)NC1CCCCC1	17.7	24.1	-1.2	18.3	41.8*	34.9	7.5
O=C1CC(N2CCN(c3ccccc3Cl)CC2)C(=O)N1c1ccccc1 (configuration not stated)	2.2	11.0	-3.9	17.0	49.5*	-11.9	19.1
Cc1ccc(N=Nc2c(N)[nH]n3c(=O)cc(-c4ccccc4)nc23)cc1	.	34.1	.	25.4	50.2*	11.2	27.1
COc1ccc(-c2csc(CCn3nc(C)cc3C)n2)cc1OC	2.0	18.5	-3.0	2.0	-1.4	-3.4	.
COc1ccc(Br)cc1C(=O)Nc1cccc(NC(=O)c2ccco2)c1	-8.5	49.1	1.7	4.7	42.2*	13.7	30.8*
Nc1nc(-c2ccccc2)c(N=Nc2ccccc2Cl)s1	-15.0	26.2	-6.0	37.1	54.7*	38.4	26.8
Cc1ccc(OCCn2cnc3cc([N+](=O)[O-])ccc3c2=O)cc1	39.5	18.2	9.3	22.5	45.9*	25.9	22.1
CCOc1ccc2nc(SC3CC(=O)N(c4ccc(OC)cc4OC)C3=O)sc2c1 (configuration not stated)	-23.8	34.5	-9.1	20.4	44.0*	36.1	43.0*
CS/C(=N/S(=O)(=O)c1ccc(C)cc1)c1ccccc1	-4.9	14.7	-1.0	-15.7	-4.7	-9.2	.
CC(=O)n1cc(/C=N/NC(=O)c2ccc([N+](=O)[O-])cc2)c2ccccc21	19.1	19.2	6.1	13.8	-1.1	6.4	.
COC(=O)N1C(=O)[C@@](c2ccccc2)(C2CCCC2)N1C(=O)OC	4.8	31.0	-0.8	0.9	41.9*	36.7	32.0*
O=C(CCn1c(=O)[nH]c2ccsc2c1=O)Nc1ccc(F)c(F)c1	-51.1	0.6	1.7	12.6	4.1	-16.2	.
CC(C)c1nnc(NC(=O)CCC(=O)NC2CC2)s1	-15.7	10.1	-0.2	20.8	-9.1	1.2	.
CCS(=O)(=O)c1ncc(Cl)c(C(=O)Nc2ccc(S(=O)(=O)N3CCCC(C)C3)cc2)n1 (configuration not stated)	-40.0	38.8	37.3	15.8	42.7*	-3.3	-2.8
O=C(O)c1cc(S(=O)(=O)N2CCN(S(=O)(=O)c3ccc4ccccc4c3)CC2)ccc1Br	7.4	-6.6	.	1.0	-4.4	7.4	.
CCN1C[C@@H]2[C@@H]3C(=O)N(Cc4ccccc4)C(=O)[C@@H]3[C@](Cc3ccccc3)(C1=O)N2C(=O)c1ccc(Br)cc1	10.9	.	.	.	.	.	.
O=c1[nH]c(/C=C/c2ccccc2Cl)nc2ccccc12	1.1	14.5	1.3	21.5	23.9	24.3	.
CC(=O)[C@H]1[C@H](C#N)C[C@H]2[C@@H]3CC=C4C[C@@H](O)CC[C@]4(C)[C@H]3CC[C@@]21C	-5.2	38.6	4.1	8.7	40.6*	35.8	33.9*
CCN(CC)S(=O)(=O)c1ccc2oc(C(=O)N3CCc4ccccc4C3)c(C)c2c1	30.4	33.5	6.4	0.3	42.9*	4.5	30.3*
COc1ccccc1/C=C\C(=O)NCC(=O)N/N=C/c1cccc(OC)c1O	-7.6	9.8	9.7	-0.2	50.9*	13.9	-4.5
CC1CCc2c(sc(NC(=O)CSc3ncn[nH]3)c2C#N)C1 (configuration not stated)	11.0	11.7	5.7	11.7	-2.4	-3.1	.
SMILES	PfHsp90 set2	tim23-1 inh	SKKanGAS inh	NALP3 yeast inh	tim10-1 inh	TIM10 inh	tim10-1 confirm
O=S(=O)(O)c1ccc(N=Nc2ccccc2)cc1	5.8	11.0	2.3	5.3	5.2	-5.6	.
CCOC(=O)[C@H]1[C@H]2COc3ccc(OC)cc3[C@@H]2N2C(=O)CN(Cc3ccc(OC)cc3)C(=O)[C@@]12C	1.5	20.2	.	8.8	20.3	17.9	.
O=c1oc2ccc(Cl)cc2cc1-c1nnc(Nc2cccc(C(F)(F)F)c2)s1	-10.4	13.8	-2.8	9.5	8.6	4.9	.
Cc1cc(/C=N/n2cnnc2)c(C)n1-c1ccc(OCc2ccccc2F)cc1	-44.8	36.4	25.5	9.8	45.8*	39.4	-2.6
O=C(CCNc1ccc(F)cc1)c1cccc([N+](=O)[O-])c1	-14.2	12.8	-1.4	15.4	40.3*	15.4	43.0*
CCN(N=O)[C@@H](Cc1ccccc1)CN(N=O)[C@@H](Cc1ccccc1)CN(C)N=O	13.6	22.9	3.9	11.5	20.2	7.3	.
COc1ccccc1N1CCN(S(=O)(=O)c2ccc3c(c2)NC(=O)C(C)S3)CC1 (configuration not stated)	-37.4	45.6	3.3	8.8	42.7*	12.8	6.0
COC(=O)c1nn(-c2ccc(OC)cc2)c(=O)cc1O	9.9	15.0	3.7	25.5	-7.6	-12.4	.
CC(C)N(Cc1nc(-c2ccccc2)no1)C(=O)c1ccc2c(c1)OCO2	.	34.3	1.9	14.0	81.1*	20.1	24.1
Cc1cc(C)cc(NC(=O)CSCc2nc3c(nnn3Cc3ccc(F)cc3)c(=O)[nH]2)c1	.	-0.4	12.5	-2.2	14.2	0.5	.
O=C(Oc1ccc(Cl)c2cccnc12)c1cccc([N+](=O)[O-])c1	-41.7	29.1	26.9	-6.2	19.3	1.4	.
CCOc1cc(C2C(C#N)=C(N)OC(C)=C2C(C)=O)c(Br)c(Br)c1OC(C)C (configuration not stated)	.	45.0	2.5	20.5	45.5*	4.8	26.6
COc1ccc(C(=O)/C=C2/c3ccccc3CC(C)(C)N2C)cc1	.	39.0	-1.3	13.1	46.7*	20.4	26.8
Cc1ccc(NC(=S)NNC(=O)CSc2nnc(-c3ccc(Cl)cc3)n2C2CCCCC2)cc1	-26.0	35.7	-8.6	16.2	42.5*	25.3	35.1*
O=C(CN1c2cccc3cccc(c23)S1(=O)=O)NCCc1ccc(F)cc1	-1.8	-12.0	.	-6.8	-20.0	-5.6	.
COc1cccc(OC)c1C(=O)NNS(=O)(=O)c1ccc2ccccc2c1	-0.9	-6.0	.	-3.5	-8.2	-2.3	.
CC(C)c1cc(C(C)C)c(S(=O)(=O)NNC(=O)c2ccncc2)c(C(C)C)c1	17.6	36.6	9.3	-4.9	49.8*	33.3	21.2
CCOC(=O)C1(Cc2ccc(Cl)cc2)CCN(C(=O)c2ccoc2)CC1	-63.8	25.9	-7.3	10.5	-23.6	11.5	.
